Assay results as given in the supplement of paper PMC9262897, “Low-cost anti-mycobacterial drug discovery using engineered E. coli” (Nature Communications, 2022).
Structures can show the parent of a compound that is named as a salt. ± gives the standard deviation of the averaged measurements.

Key:
Assay in all cases: growth (OD600 after 10 h); higher = more growth (less inhibition)
[1] = system: E. coli TESEC Alr+ wild-type control; conditions: compound 0.1 mM; raw OD600 reference: median of DMSO wells 0.241, cell-free background 0.041
Method: (§1)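 TESEC Mtb Alr E. coli, or the Alr+ wild-type control, in 384-well plates with Prestwick library compounds at 0.1 mM and 1% DMSO, across arabinose induction levels of 1E3 to 1E7 nM. Growth is read as OD600 after 10 h at 37 °C in triplicate biological replicates.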

E. coli TESEC Mtb Alr [2] = conditions: compound 0.1 mM
Method: as §1

E. coli TESEC Mtb Asd = conditions: compound 0.1 mM
Method: (§2)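 TESEC E. coli strains in which the native enzyme is deleted and replaced by arabinose-inducible Mtb Asd, DapB, CysH or TrpD, each grown in its selective medium. Strains were screened against the Prestwick library at 0.1 mM and 1% DMSO in 384-well format at low and high arabinose induction. Growth is read as OD600 after 10 h in triplicate.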

E. coli TESEC Mtb DapB = conditions: compound 0.1 mM
Method: as §2

E. coli TESEC Mtb Alr [3] = conditions: compound 0.1 mM; remark: listed apart in the source
Method: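 TESEC Mtb Alr E. coli (ΔaraC ΔtolC ΔentC Δalr ΔdadX, arabinose-inducible Mtb Alr) or the Alr+ wild-type control strain, grown in defined M9-fructose medium without D-alanine in 96-well plates with Prestwick library compounds at 0.1 mM and 1% DMSO. Low Alr induction is 0.1 µM arabinose and high induction is 10 mM arabinose.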

[4] = arabinose 1000 nM, raw OD600 reference: median of DMSO wells 0.294, cell-free background 0.041
[5] = arabinose 10000 nM, raw OD600 reference: median of DMSO wells 0.264, cell-free background 0.041
[6] = arabinose 100000 nM, raw OD600 reference: median of DMSO wells 0.201, cell-free background 0.041
[7] = arabinose 1000000 nM, raw OD600 reference: median of DMSO wells 0.193, cell-free background 0.041
[8] = arabinose 10000000 nM, raw OD600 reference: median of DMSO wells 0.146, cell-free background 0.041
[9] = arabinose induction (level): High, raw OD600 reference: median of DMSO wells 0.331, cell-free background 0.041
[10] = arabinose induction (level): Low, raw OD600 reference: median of DMSO wells 0.417, cell-free background 0.041
[11] = arabinose induction (level): High, raw OD600 reference: median of DMSO wells […], cell-free background 0.041
[12] = arabinose induction (level): Low, raw OD600 reference: median of DMSO wells 0.227, cell-free background 0.041
[13] = arabinose 100 nM, raw OD600 reference: median of DMSO wells 0.413, cell-free background 0.052
[14] = arabinose 10000000 nM, raw OD600 reference: median of DMSO wells […], cell-free background 0.052

SMILES	growth [1]	growth (E. coli TESEC Mtb Alr [2]; [4])	growth (E. coli TESEC Mtb Alr [2]; [5])	growth (E. coli TESEC Mtb Alr [2]; [6])	growth (E. coli TESEC Mtb Alr [2]; [7])	growth (E. coli TESEC Mtb Alr [2]; [8])	growth (E. coli TESEC Mtb Asd; [9])	growth (E. coli TESEC Mtb Asd; [10])	growth (E. coli TESEC Mtb DapB; [11])	growth (E. coli TESEC Mtb DapB; [12])	growth (E. coli TESEC Mtb Alr [3]; [13])	growth (E. coli TESEC Mtb Alr [3]; [14])
CC(C)(C)C(=O)OCOC(=O)[C@@H]1N2C(=O)[C@@H](NC(=O)[C@H](N)c3ccccc3)[C@H]2SC1(C)C [Pivampicillin]	0.26 ± 0.0055	0.351 ± 0.0076	0.285 ± 0.011	0.298 ± 0.011	0.207 ± 0.02	0.203 ± 0.0048	0.376 ± 0.075	0.396 ± 0.018	0.216 ± 0.058	0.24 ± 0.024	0.4 ± 0.012	0.379 ± 0.028
N=C(N)NCCN1CCCCCCC1 [Guanethidine sulfate]	0.255 ± 0.0095	0.298 ± 0.027	0.266 ± 0.0054	0.24 ± 0.012	0.173 ± 0.011	0.168 ± 0.011	0.291 ± 0.094	0.366 ± 0.069	0.205 ± 0.0096	0.247 ± 0.008	0.419 ± 0.008	0.384 ± 0.015
N=C(N)NCc1cccc(I)c1 [Iobenguane sulfate]	0.231 ± 0.005	0.289 ± 0.0045	0.267 ± 0.0098	0.238 ± 0.029	0.202 ± 0.012	0.149 ± 0.011	0.29 ± 0.018	0.425 ± 0.056	0.188 ± 0.0051	0.265 ± 0.04	0.409 ± 0.016	0.384 ± 0.013
CCN1CCC[C@H]1CNC(=O)c1c(O)c(Cl)cc(Cl)c1OC [Raclopride]	0.173 ± 0.014	0.16 ± 0.01	0.148 ± 0.017	0.14 ± 0.014	0.107 ± 0.0082	0.172 ± 0.0058	0.13 ± 0.013	0.133 ± 0.014	0.173 ± 0.013	0.166 ± 0.019	0.395 ± 0.038	0.175 ± 0.027
NC(=O)N/N=C/c1ccc([N+](=O)[O-])o1 [Nitrofural]	0.044 ± 0.00072	0.0426 ± 0.00078	0.04193 ± 0.00015	0.044 ± 0.0018	0.042 ± 0.00045	0.0427 ± 0.00084	0.0898 ± 0.0054	0.0756 ± 0.0054	0.11 ± 0.0086	0.145 ± 0.016	0.0532 ± 0.0056	0.0522 ± 0.00076
C[C@H]1O[C@@H](O[C@H]2[C@@H](O)C[C@H](O[C@H]3[C@@H](O)C[C@H](O[C@H]4CC[C@@]5(C)[C@H](CC[C@@H]6[C@@H]5C[C@@H](O)[C@]5(C)[C@@H](C7=CC(=O)OC7)CC[C@]65O)C4)O[C@@H]3C)O[C@@H]2C)C[C@H](O)[C@@H]1O [Digoxin]	0.232 ± 0.0079	0.282 ± 0.01	0.275 ± 0.0083	0.2 ± 0.0092	0.176 ± 0.0061	0.136 ± 0.0037	0.28 ± 0.057	0.413 ± 0.046	0.196 ± 0.016	0.236 ± 0.045	0.414 ± 0.0055	0.329 ± 0.044
CCC(=O)[C@@]1(C)[C@H](C)C[C@H]2[C@@H]3CCC4=CC(=O)C=C[C@]4(C)[C@H]3[C@@H](O)C[C@@]21C [Rimexolone]	0.216 ± 0.0076	0.275 ± 0.019	0.248 ± 0.0084	0.139 ± 0.005	0.148 ± 0.0067	0.132 ± 0.0029	0.203 ± 0.03	0.41 ± 0.047	0.197 ± 0.0062	0.209 ± 0.026	0.414 ± 0.019	0.365 ± 0.038
NC(CO)C(=O)NNCc1ccc(O)c(O)c1O (centres undefined) [Benserazide hydrochloride]	0.0616 ± 0.0013	0.246 ± 0.0069	0.224 ± 0.0028	0.205 ± 0.033	0.0994 ± 0.0023	0.124 ± 0.0056	0.186 ± 0.018	0.186 ± 0.0073	0.185 ± 0.023	0.227 ± 0.024	0.337 ± 0.069	0.148 ± 0.03
Cc1c(OCC(F)(F)F)ccnc1C[S+]([O-])c1nc2ccccc2[nH]1 (centres undefined) [Lansoprazole]	0.131 ± 0.0017	0.164 ± 0.0045	0.242 ± 0.01	0.132 ± 0.0025	0.094 ± 0.0041	0.14 ± 0.0041	0.236 ± 0.024	0.191 ± 0.0085	0.175 ± 0.0097	0.203 ± 0.02	0.363 ± 0.035	0.163 ± 0.025
O=C1O[C@H]([C@@H](O)CO)C(O)=C1O [Ascorbic acid]	0.255 ± 0.0052	0.303 ± 0.0086	0.249 ± 0.007	0.22 ± 0.043	0.186 ± 0.0041	0.157 ± 0.0037	0.374 ± 0.076	0.445 ± 0.06	0.187 ± 0.0051	0.209 ± 0.0043	0.387 ± 0.024	0.35 ± 0.028
CCCCc1ccc2[nH]c(NC(=O)OC)nc2c1 [Parbendazole]	0.244 ± 0.01	0.307 ± 0.0063	0.277 ± 0.0036	0.213 ± 0.034	0.206 ± 0.0056	0.156 ± 0.0051	0.279 ± 0.015	0.435 ± 0.0069	0.208 ± 0.0058	0.279 ± 0.031	0.4255 ± 0.003	0.374 ± 0.045
Nc1nc2[nH]cc(CCc3ccc(C(=O)N[C@@H](CCC(=O)O)C(=O)O)cc3)c2c(=O)[nH]1 [Pemetrexed disodium]	0.258 ± 0.0062	0.303 ± 0.017	0.274 ± 0.019	0.218 ± 0.029	0.184 ± 0.0046	0.156 ± 0.0069	0.281 ± 0.0067	0.405 ± 0.063	0.19 ± 0.019	0.231 ± 0.013	0.416 ± 0.013	0.32 ± 0.012
Cc1ncc([N+](=O)[O-])n1CC(O)CCl (centres undefined) [Ornidazole]	0.233 ± 0.0094	0.282 ± 0.012	0.268 ± 0.007	0.225 ± 0.019	0.177 ± 0.0086	0.1385 ± 0.00036	0.381 ± 0.015	0.421 ± 0.028	0.191 ± 0.0088	0.218 ± 0.031	0.409 ± 0.0059	0.369 ± 0.02
Nc1nc(=O)c2c([nH]1)NC[C@@H](CNc1ccc(C(=O)N[C@@H](CCC(=O)O)C(=O)O)cc1)N2C=O [Folinic acid calcium salt]	0.255 ± 0.0064	0.289 ± 0.0096	0.274 ± 0.0059	0.204 ± 0.033	0.211 ± 0.016	0.1379 ± 0.0013	0.307 ± 0.0086	0.391 ± 0.08	0.203 ± 0.012	0.218 ± 0.014	0.397 ± 0.008	0.375 ± 0.019
CC(Oc1c(Cl)cccc1Cl)C1=NCCN1 (centres undefined) [Lofexidine]	0.211 ± 0.008	0.27 ± 0.0089	0.259 ± 0.016	0.179 ± 0.015	0.172 ± 0.0071	0.139 ± 0.0016	0.261 ± 0.069	0.464 ± 0.093	0.205 ± 0.013	0.206 ± 0.012	0.406 ± 0.0098	0.331 ± 0.032
CN(C)CCN(Cc1cccs1)c1ccccn1 [Methapyrilene hydrochloride]	0.216 ± 0.0071	0.281 ± 0.012	0.252 ± 0.007	0.224 ± 0.024	0.165 ± 0.0065	0.143 ± 0.0051	0.257 ± 0.024	0.41 ± 0.059	0.175 ± 0.0071	0.193 ± 0.0062	0.402 ± 0.011	0.332 ± 0.011
Nc1cc(C(Cl)=C(Cl)Cl)c(S(N)(=O)=O)cc1S(N)(=O)=O [Clorsulon]	0.224 ± 0.0038	0.278 ± 0.0056	0.269 ± 0.0061	0.214 ± 0.029	0.179 ± 0.0043	0.15 ± 0.0072	0.283 ± 0.025	0.3101 ± 0.0016	0.216 ± 0.014	0.248 ± 0.016	0.414 ± 0.011	0.335 ± 0.025
